Compound activity from PubChem BioAssay.
Shown are actives, neighbours in structure and some others; about 11% of the full set was active somewhere.
PNC inhibitor – High Content Assay for Compounds that inhibit the Assembly of the Perinucleolar Compartment. PC3M PTB-GFP, PNC prevalence imaging, 16 h; stronger effect = lower value. activity change (PNC), negative = inhibition, % at 10 µM. 140,000 tested, 3.1% active. AID 2417, 2010;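 active means readout at or below -70, meaning at least 70% loss of cells showing the perinucleolar compartment, a nuclear body marking cancer cells; inconclusive means readout between -30 and a set limit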
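PC3M cells stably expressing PTB-GFP, 750–1000 cells/well, treated 16 h at 37 °C with compound (23 nl of library stock), in duplicate. After paraformaldehyde fixation and Hoechst stain, imaged at 20x; PNC prevalence scored by image analysis.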
ALDH1A1 inh – qHTS Assay for Inhibitors of Aldehyde Dehydrogenase 1 (ALDH1A1); 220,000 tested, 7.3% active; Potency, µM (doses to about 75.3 µM), most hits filed as inhibitors; Purified ALDH1A1, NADH fluorescence, propionaldehyde substrate; AID 1030, 2008
IMPase cell inh – qHTS Assay for Identifying the Cell-Membrane Permeable IMPase Inhibitors. Inositol monophosphatase 1 (Rattus norvegicus), P97697. CHO-M1 cells, IP1 accumulation, HTRF TR-FRET ratio. inhibition (IP1 accumulation), % at 46.1 µM. 120,000 tested, under 10 active. AID 901, 2007; active means well fitted curve in the direction sought with a large enough effect in the signal ratio, not every such curve was filed as active; inconclusive means small, poorly fitted or top-dose-only effect, or a change in a side signal; inactive means no such curve, though single readings can be large or run the other way; the % refers to the signal ratio;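 further: cells stimulated with carbachol in lithium chloride buffer; higher means more IMPase inhibition seen as more IP1 and lower FRET ratio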
Target sequence (P97697 whole entry, looked up): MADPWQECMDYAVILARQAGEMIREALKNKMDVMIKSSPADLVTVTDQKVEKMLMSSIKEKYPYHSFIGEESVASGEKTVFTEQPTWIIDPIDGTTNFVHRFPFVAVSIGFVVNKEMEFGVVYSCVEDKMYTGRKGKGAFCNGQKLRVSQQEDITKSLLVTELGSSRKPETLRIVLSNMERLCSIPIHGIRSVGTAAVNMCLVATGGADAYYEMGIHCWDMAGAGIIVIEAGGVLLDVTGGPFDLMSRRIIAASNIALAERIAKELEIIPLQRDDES
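In this qHTS, compounds (final up to 46 uM) act on CHO-M1 cells that are then activated through the M1 receptor with carbachol, in pH 7.4 buffer containing 50 mM LiCl, for 30 min. IP1 accumulation is quantified by the IP-One immunoassay.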
IMPase Li cell – qHTS Assay for Identifying the Cell-Membrane Permeable IMPase Inhibitors: Potentiation with Lithium; CHO-M1 cells, IP1 TR-FRET (IP-One), carbachol + lithium; Potency, µM (series often up to 59.4 µM), most hits filed as inhibitors; 210,000 tested, 0.35% active; AID 1457, 2008; active means well fitted inhibition curve with a large enough effect; inconclusive means small, poorly fitted or top-dose-only effect; inactive means no such curve, though single readings can be large or run the other way;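 further: IP1 builds up when IMPase is blocked and the TR-FRET signal falls; nearly all actives have a fitted effect of over 50% in size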
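Test compounds were applied to CHO-M1 cells previously cultured for 16–30 h at 2000 per well. A small lithium amount accompanied them; after 30 min at 37C, IP1 was quantified by TR-FRET.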
HPGD block – qHTS Assay for Inhibitors of HPGD (15-Hydroxyprostaglandin Dehydrogenase) | 15-hydroxyprostaglandin dehydrogenase [NAD(+)] (Homo sapiens), P15428 | purified HPGD, NADH fluorescence kinetic, PGE2 substrate | Potency, µM, usual class: inhibitors | 150,000 tested, 4.3% active | AID 894, 2007
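20 nM HPGD preincubated 15 min at room temperature with compound in 50 mM Tris-HCl pH 8, 0.01% Tween 20. Started with 1 mM NAD+ and 30 uM prostaglandin E2; NADH fluorescence (360/450 nm) read 5 times over 30-s intervals, last minus first.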
A number is an active result; i = inactive; ? = inconclusive; nt = not tested or not shown. Unless noted, the call rests on the fitted dose curve; in most records, active means well fitted inhibition curve with a large enough effect (not every such curve was filed as active); inconclusive means small, poorly fitted or top-dose-only effect, or another doubt; inactive means no such curve, though single readings can be large or run the other way.

SMILES	PNC inhibitor	ALDH1A1 inh	IMPase cell inh	IMPase Li cell	HPGD block
CCn1c(O)c(N=NC(=O)CNC(=O)c2ccco2)c2ccccc21	i	i	i	i	i
COc1ccc(S(=O)(=O)NCC2CCCN(C(=O)CNC(C)=O)C2)cc1 (configuration not stated)	nt	?	nt	i	nt
COc1cc(N=Nc2c(O)c3ccccc3[nH]c2=O)c(OC)cc1N=Nc1ccccc1	nt	16µM	nt	nt	nt
COc1cc2c(cc1NC(=O)COc1ccccc1OC)oc1ccccc12	i	?	i	?	?
CCn1c(CNC(=O)COc2ccc(C(C)C)cc2)nnc1SCC(=O)Nc1ccc(F)cc1	i	28µM	i	i	i
O=C(NCc1ccc(Cl)cc1)c1ccccc1Oc1ccccc1	i	?	i	i	10µM
O=C(Cc1sc(-c2ccccc2)nc1-c1ccccc1)Nc1ccccc1	?	i	i	i	i
COc1ccc([N+](=O)[O-])c(OC)c1C(=O)NC(=O)Nc1c(F)cc(F)cc1F	nt	i	nt	nt	nt
CCCC1(C(=O)O)NC(c2ccccc2O)C2C(=O)N(Cc3ccccc3)C(=O)C21 (configuration not stated)	-110.3	i	i	i	i
CC1=C(/C=C/C(C)=C/C=C/C(C)=C/C=C/C=C(C)/C=C/C=C(C)/C=C/C2=C(C)C(=O)CCC2(C)C)C(C)(C)CCC1=O	nt	i	nt	i	i
Cc1ccc2[nH]c(=O)c(CN(CC3CCCO3)C(=S)NCc3ccco3)cc2c1 (configuration not stated)	i	?	nt	i	i
CCC1S/C(=N\S(=O)(=O)c2cccs2)N(C2CCCCC2)C1=O (configuration not stated)	i	7.9µM	i	i	i
Cc1nnc(SCC(=O)Nc2ccc(Cl)cn2)s1	-119.3	i	i	i	i
COC(=O)c1sc(NC(=S)NC(=O)c2ccccc2C)nc1C	nt	i	nt	i	nt
O=C1CN(CC(=O)N2CCOCC2)c2ccccc2O1	-118	9.5µM	i	i	i
O=C(NCc1ccccc1)c1cccc(NS(=O)(=O)c2cccc3cccnc23)c1	i	0.5µM	nt	i	i
N#CC(Cc1ccc(O)c(O)c1)C(=O)N1CCc2ccccc21 (configuration not stated)	nt	8.9µM	nt	i	28µM
O=C(NN=C1C2CC3CC1CC(Cl)(C3)C2)c1ccccn1	nt	?	nt	i	nt
CS(=O)(=O)Nc1ccc(C(=O)N2CCc3ccccc3C2)cc1	nt	i	nt	i	nt
CCCCNC(C(=O)Nc1ccc([N+](=O)[O-])cc1Br)c1ccccc1 (configuration not stated)	-118	?	nt	i	i
Cc1ccc(CS(=O)(=O)CCC(=O)NCC2CCCO2)cc1 (configuration not stated)	-83.7	?	i	i	i
S=c1[nH]nc(COc2ccccc2)n1/N=C/C=C/c1ccccc1	i	i	i	i	5.01µM
O=C(Nc1ccccc1)c1ccccc1OCc1cccc([N+](=O)[O-])c1	-99.3	?	nt	i	i
Cc1oc(C(=O)Nc2ccc(C(=O)O)cc2)cc1COc1ccccc1	?	i	i	i	20µM
CCCOc1ncnc2c1sc1nc3c(cc12)COC(C)(C)C3	nt	?	nt	i	nt
SMILES	PNC inhibitor	ALDH1A1 inh	IMPase cell inh	IMPase Li cell	HPGD block
Fc1ccc(CSc2ncnc3c2oc2ccccc23)cc1	i	i	nt	?	?
CC(C)CN1CC2(CCN(C(=O)c3csnn3)CC2)C1	nt	i	nt	i	i
COC(=O)[C@@]1(Cc2ccc(F)cc2)[C@H]2c3cc(C(=O)N(C)C)n(Cc4nc5ccccc5[nH]4)c3C[C@H]2CN1C(=O)c1ccccc1	i	?	nt	i	i
CC(C)CC(=O)Nc1nc(=S)ss1	i	3.55µM	i	i	14.1µM
CCCC(NC(C)C(=O)N1C(C(=O)O)CC2CCCCC21)C(=O)OCC (configuration not stated)	nt	i	nt	i	i
CC(C)c1nc2sc3c(N4CCCCC4)ncnc3c2c2c1CCCC2	nt	nt	i	nt	nt
Cc1ccccc1CN(c1ccc(C(=O)N2CCCC2)cc1)S(C)(=O)=O	i	?	i	i	i
